Screening data deposited in PubChem BioAssay by Sanford-Burnham Center for Chemical Genomics.
Only some compounds are listed: those with a hit (about 2.9% of all), similar ones and a draw of the others.
A3G deaminase: APOBEC3G DNA deaminase inhibitors, primary screen, biochemical, fluorescence, single-stranded DNA substrate, uHTS | inhibition, % at 20 µM | DNA dC->dU-editing enzyme APOBEC-3G (Homo sapiens), Q9HC16 | recombinant A3G, ssDNA deamination FAM/TAMRA fluorescence | hit rate 0.28% among 330,000;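 active = inhibition of at least 40% at 20 µM, with no more than 30% in the related APOBEC3A deaminase screen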;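 also: plate controls were DMSO wells with A3G for no effect and wells lacking A3G enzyme for full effect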
Target sequence (Q9HC16 whole entry, looked up): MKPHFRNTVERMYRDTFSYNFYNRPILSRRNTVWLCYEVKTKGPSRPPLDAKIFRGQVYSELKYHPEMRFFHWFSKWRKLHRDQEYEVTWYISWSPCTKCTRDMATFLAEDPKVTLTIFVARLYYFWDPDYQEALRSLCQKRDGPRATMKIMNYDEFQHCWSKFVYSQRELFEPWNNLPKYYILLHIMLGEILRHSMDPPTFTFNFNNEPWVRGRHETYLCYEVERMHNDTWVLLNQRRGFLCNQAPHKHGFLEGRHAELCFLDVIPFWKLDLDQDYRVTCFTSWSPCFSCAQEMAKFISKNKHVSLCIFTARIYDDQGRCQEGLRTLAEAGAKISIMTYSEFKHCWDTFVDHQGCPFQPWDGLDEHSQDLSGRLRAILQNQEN
Cardio protect: cardioprotection against H2O2-induced cell death, primary screen, uHTS, H9c2 cells, ATPLite luminescence; H9c2 cardiomyocytes, H2O2 injury protection, 2 h; protection from H2O2 cell death, % at 20 µM; hit rate 0.63% among 360,000;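 active = compounds giving at least 50% protection of heart cells from peroxide-induced death in the single-dose screen, raw or plate-pattern-corrected value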;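 also: 0% = DMSO wells with peroxide and 100% = DMSO wells without peroxide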
NadD block: inhibitors of S. aureus NadD, primary screen, biochemical, colorimetric, uHTS; hit rate 0.78% among 360,000; Nicotinate-nucleotide adenylyltransferase NadD (Staphylococcus aureus N315); purified NadD enzyme, colorimetric absorbance read-out; inhibition, % at 20 µM; in the data active = inhibition above about 26%
H9c2 TAG inh: inhibitors of triacylglycerol accumulation, primary screen, cell-based, uHTS, fluorescence, H9c2. inhibition, % at 12.5 µM. H9c2 cells, Nile Red lipid (TAG) fluorescence; cells loaded with 200 µM oleic acid. hit rate 0.66% among 230,000;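 active = pattern-corrected inhibition of lipid staining of at least 50% with the nuclear-stain viability signal not falling by more than 50%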;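 also: 0% = DMSO wells and 100% = triacsin C control wells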
PfG6PD inh: PfG6PD enzyme inhibitors, primary screen, biochemical, fluorescence intensity, uHTS. glucose-6-phosphate dehydrogenase-6-phosphogluconolactonase (Plasmodium falciparum 3D7). PfGluPho enzyme, NADPH resazurin-diaphorase fluorescence. inhibition, % at 20 µM. hit rate 0.78% among 350,000. AID 504690, 2011;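 active = inhibition reaching at least a set limit at 20 µM in the primary screen, cut at about 59% in these data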;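 also: 0% = DMSO wells with substrate and 100% = DMSO wells lacking glucose-6-phosphate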
A3A deaminase: APOBEC3A ssDNA deaminase inhibitors, primary screen, selectivity assay for APOBEC3G inhibitor project, biochemical, FAM/TAMRA oligo cleavage fluorescence | hit rate 0.41% among 330,000 | DNA dC->dU-editing enzyme APOBEC-3A (Homo sapiens), P31941 | inhibition, % at 20 µM | recombinant A3A, FAM/TAMRA ssDNA deamination fluorescence;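 active = at least 40% inhibition at 20 µM here, with at most 30% in a related deaminase screen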;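 also: plate controls were A3A with DMSO for no effect and wells lacking A3A enzyme for full effect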
Target sequence (P31941 whole entry, looked up): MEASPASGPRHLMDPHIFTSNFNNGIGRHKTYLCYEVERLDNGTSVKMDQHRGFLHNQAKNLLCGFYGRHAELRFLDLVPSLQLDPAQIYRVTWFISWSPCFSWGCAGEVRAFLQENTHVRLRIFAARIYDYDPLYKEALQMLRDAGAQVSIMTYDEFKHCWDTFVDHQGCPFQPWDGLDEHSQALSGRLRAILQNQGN
A3A conf: APOBEC3A deaminase inhibitors, retest, confirmation, selectivity assay for APOBEC3G inhibitor project, biochemical, single concentration, fluorescence readout; shares compounds with A3A deaminase; recombinant A3A, ssDNA deaminase UDG fluorescence assay; inhibition, % at 20 µM; hit rate 63% among 1,400;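 active = inhibition reaching a set limit, 80% of the first screen's cutoff, at 20 µM in any replicate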;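 also: plate controls were DMSO wells with A3A for no effect and wells lacking A3A enzyme for full effect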
UDG ctr A3A: E. coli UDG inhibitors, confirmation, counter-screen for APOBEC3A inhibitor project, biochemical, single concentration, fluorescence, FAM/TAMRA oligo; shares compounds with A3A deaminase; UDG counterscreen, FAM/TAMRA uracil oligo fluorescence; inhibition, % at 20 µM; 1,000 tested, under 10 active; call rule not given here
* marks the source's active call; other numbers are inactive results; x = no result shown.

SMILES | A3G deaminase | Cardio protect | NadD block | H9c2 TAG inh | PfG6PD inh | A3A deaminase | A3A conf | UDG ctr A3A
CCOc1ccccc1OCC(=O)Nc1cc(S(=O)(=O)N2CCCCC2)ccc1N1CCN(CC)CC1 | 10 | -2 | 5 | 1 | 6 | 60* | 55* | 3
COc1cccc(-c2oc3c(c2-c2ccc(Br)nc2)C(O)CCC3)c1 (stereo not drawn) | x | x | 0 | x | x | x | x | x
CCCCc1nnc(NC(=O)c2cccc(S(=O)(=O)N3CCN(C)CC3)c2)s1 | 21 | -2 | 10 | -15 | -17 | 58* | 20 | x
CC1(C(=O)NS(=O)(=O)c2ccc(Cl)cc2)CCN1C(=O)c1ccccc1 (stereo not drawn) | x | 2 | -3 | -6 | x | x | x | x
N#C/C(=C\c1ccc(Cl)cc1)c1nc(-c2ccco2)cs1 | 14 | -12 | 19 | x | 1 | 41* | 28 | x
CC1(C)CC(=O)C=C(Nc2cccc(Cl)c2Cl)C1 | 4 | -3 | -9 | 6 | -44 | -1 | x | x
CCCCC(=O)Nc1ccc(Br)cn1 | -6 | 3 | -2 | 4 | 17 | -5 | x | x
CCn1c(SCc2nc3ccccc3nc2C)nnc1-c1cccs1 | -14 | 10 | 2 | -4 | 12 | -7 | x | x
COCCn1c(N)c(N(Cc2ccccc2)C(=O)C2=COCCO2)c(=O)[nH]c1=O | 18 | 6 | 5 | -4 | 11 | 49* | 21 | x
CC1CCCC(C)N1S(=O)(=O)c1ccc(Cl)cc1 (stereo not drawn) | 0 | 5 | -1 | -12 | -18 | -1 | x | x
Cc1ccccc1NC(=O)CSc1ccncc1 | -4 | 14 | -5 | -4 | -7 | 1 | x | x
Cc1nc(-c2ccc(S(=O)(=O)N3CCOCC3)cc2)cs1 | 0 | -2 | -4 | -21 | 5 | 3 | x | x
CC[n+]1c(C)cc(C)n1-c1ccccc1 | 14 | -1 | 16 | -12 | -21 | 93* | 75* | 3
CCSc1nnc(C)c(=O)n1COC(=O)c1ccc(S(=O)(=O)N2CCCC2)cc1 | -6 | 16 | 4 | x | 0 | -8 | x | x
O=C(O)CC/C(=C\c1cc([N+](=O)[O-])ccc1Cl)c1nc2ccccc2s1 | x | -5 | 1 | x | -31 | x | x | x
O=C(c1cc2cc([N+](=O)[O-])ccc2oc1=O)n1cccn1 | 21 | 0 | -3 | -21 | 2 | 59* | 39* | x
CNC(=O)CN(CCc1ccccc1)S(=O)(=O)c1ccc(OC)cc1 | 1 | -3 | -4 | x | 9 | 45* | 25 | x
Cc1cc(C)cc(N=C2NC(=O)/C(=C/c3cccs3)S2)c1 | 13 | -8 | 6 | x | -25 | 42* | 26 | x
CSc1ccc(CN2CCC(C)(Oc3ccc(-n4ccnc4)cc3)C2)cc1 (stereo not drawn) | x | -4 | 2 | -1 | x | x | x | x
CC(=C/c1ccccc1)/C=N/n1c(-c2ccco2)n[nH]c1=S | 15 | -2 | 8 | x | 11 | -3 | x | x
Cc1noc(C)c1CSCC(=O)Nc1nc2ccc(S(C)(=O)=O)cc2s1 | 2 | -2 | -4 | -8 | -6 | 44* | 15 | x
Cc1ccc(-c2nnc3ccc(SC(C)C(=O)O)nn23)cc1 (stereo not drawn) | -1 | -1 | 3 | -13 | 54 | -3 | x | x
COc1ccccc1N1C(=N)S/C(=C\c2ccc(-c3ccccc3C(=O)O)o2)C1=O | 28 | 4 | 14 | x | -3 | 44* | 32* | -2
CCc1ccc(NC(=O)c2ccc(-n3cncn3)c([N+](=O)[O-])c2)cc1 | 15 | 1 | 4 | -4 | 18 | 41* | 5 | x
C[N+]1(CC(=O)OCCCc2ccccc2)CCOCC1 | 24 | 3 | 5 | 2 | 6 | 69* | 92* | 5
SMILES | A3G deaminase | Cardio protect | NadD block | H9c2 TAG inh | PfG6PD inh | A3A deaminase | A3A conf | UDG ctr A3A
Cc1ccc(N2C(=O)C3C4C=CC(CC4)C3C2=O)cc1[N+](=O)[O-] (stereo not drawn) | -7 | 1 | 1 | x | -2 | -4 | x | x
Cc1ccc(C#CC[N+](C)(C)CC#Cc2ccccc2)cc1 | -2 | -12 | -7 | 2 | -2 | 0 | x | x
O=C(CSc1ncccn1)N1CCN(C(c2ccccc2)c2ccccc2)CC1 | 8 | 4 | 16 | x | -7 | 47* | 70* | -2
COc1ccccc1-c1cc2nc(C)cc(C)n2n1 | 4 | 0 | -8 | 13 | 17 | -2 | x | x
O=C(O)c1cc(O)c2c(c1)C(=O)c1cc(O)cc(O)c1C2=O | 28 | 2 | -7 | x | 8 | 67* | 59* | 0
CCN(CC(=O)NCC(=O)Nc1ccc(Br)cc1C)Cc1ccccc1 | -7 | 0 | -3 | -3 | -7 | 40* | 8 | 5
CC(=O)OC(C[N+]1(C)CCCCCC1)c1ccccc1 (stereo not drawn) | 14 | 2 | 9 | x | -2 | 79* | 69* | -2
COc1ccc(Cl)cc1NC(=O)CSc1nnc(COc2ccccc2)n1C | 2 | -6 | -2 | x | -1 | 1 | x | x
CC(=O)NCCNC(=O)c1ccc(NC2=NC3CS(=O)(=O)CC3S2)cc1 (stereo not drawn) | -1 | 4 | -7 | 2 | 6 | -1 | x | x
O=C(c1ccccc1Cc1ccccc1)N1CCN(S(=O)(=O)c2ccccc2[N+](=O)[O-])CC1 | -1 | -1 | 1 | -6 | 11 | 46* | 22 | 12
Cc1ccc2nsnc2c1NS(=O)(=O)c1c(C)ccc2nsnc12 | 1 | 4 | -6 | x | -8 | 3 | x | x
O=C(NC1=NCCS1)C1CCN(S(=O)(=O)c2cc([N+](=O)[O-])ccc2Cl)CC1 | 12 | 1 | 15 | 17 | 16 | 53* | 53* | -4
COc1cccc(-c2cnc3c(NC(C)=O)cc(-c4ccccc4OC)cn23)c1 | x | 10 | -4 | -6 | x | x | x | x
